Several values for one entry are separate records, joined by “and”; a condition that tells them apart may be missing. Equal entries are not always repeated. Inconclusive results are not listed. A structure can be active in one record and inactive in another. Activity calls are given as the source filed them. Unless noted, calls follow the shape of the dose curve; as a rule, active = well fitted curve in the direction sought with a large enough effect in the repeat runs; inconclusive = weak or mixed curves; inactive = no such curve, though single readings can be large; an effect the other way counts as inactive or inconclusive.
Legend:
[1] = biological target: Thyrotropin receptor (Homo sapiens) (UniProt P16473); assay: qHTS assay to identify small molecule agonists of the thyroid stimulating hormone receptor (TSHR) signaling pathway (AID 1224843; calls by dose curve; also: nearly all actives have a fitted effect of over 45% in size)
Procedure, shortened: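 Screening of the Tox21 10K collection used HEK293 cells engineered with TSHR at 800 cells per well. After a 30-min room-temperature compound exposure, HTRF cAMP reagents were added and fluorescence recorded 1 h later.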

[2] = qHTS assay to identify small molecule agonists of the hypoxia (HIF-1) signaling pathway - cell viability counter screen (AID 1224844; calls by dose curve; also: nearly all actives have a fitted effect of over 50% in size; also: potency is read from the fitted curve at half-maximal effect)
Procedure, shortened: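 Multiplexed with the HRE beta-lactamase assay, this viability read used CellTiter-Glo luminescence (30 min, RT) on HRE-bla ME-180 cells treated 17 hrs with compounds in 0.5% dialyzed FBS medium.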

[3] = qHTS assay to identify small molecule agonists of H2AX - cell viability counter screen (AID 1224847; calls by dose curve; also: nearly all actives have a fitted effect of over 30% in size; also: potency is read from the fitted curve at half-maximal effect)
Procedure, shortened: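 Wild-type CHO-K1 cells (10% FBS medium) were plated overnight at 37C, exposed to compounds at 15 concentrations for 3 hr at 37C (0.76% DMSO final), and viability was read as CellTiter-Glo luminescence after 30 min at room temperature.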

[4] = qHTS RealTime-Glo MT Cell Viability Assay in HepG2 cells - 24 hour (AID 1224867); also: nearly all actives have a fitted effect of over 50% in size
Procedure, shortened: (§1)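 Cell number in HepG2 cultures estimated from NanoLuc luminescence generated by metabolic reduction of a prosubstrate by living cells. The homogeneous, nonlytic format allowed repeated reads at 0, 8, 16, 24, 32 and 40 h of compound exposure.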

[5] = qHTS RealTime-Glo MT Cell Viability Assay in HEK293 cells - 32 hour (AID 1224868); also: nearly all actives have a fitted effect of over 50% in size; also: potency is read from the fitted curve at half-maximal effect
Procedure, shortened: (§2)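 Homogeneous bioluminescent viability format in HEK293 cells (600 cells/well). Following 5 h at 37 C/5% CO2, 23 nL compound was pintooled; the signal was measured repeatedly during 40 h incubation.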

[6] = A CellTox Green Cytotoxicity Assay to monitor cytotoxicity in HEK293 cells - 0 hour (AID 1224869); also: nearly all actives have a fitted effect of over 50% in size; also: potency is read from the fitted curve at half-maximal effect
Procedure, shortened: (§3)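 Seeding of HEK293 cells together with cytotoxicity dye preceded a 5 h incubation at 37 C/5% CO2. Test compounds in DMSO were then added and fluorescence monitored across 40 h.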

[7] = qHTS RealTime-Glo MT Cell Viability Assay in HepG2 cells - 40 hour (AID 1224870); also: nearly all actives have a fitted effect of over 50% in size
Procedure, shortened: (§4)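 Real-time viability: cells seeded at 600 per well together with NanoLuc and cell-permeant prosubstrate, compounds added after 5 h incubation. Luminescence tracked at 0, 8, 16, 24, 32 and 40 h of exposure.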

[8] = A CellTox Green Cytotoxicity Assay to monitor cytotoxicity in HEK293 cells - 40 hour (AID 1224871); also: nearly all actives have a fitted effect of over 45% in size; also: potency is read from the fitted curve at half-maximal effect
Procedure, shortened: as §3

[9] = qHTS RealTime-Glo MT Cell Viability Assay in HEK293 cells - 16 hour (AID 1224872)
Procedure, shortened: as §2

[10] = qHTS RealTime-Glo MT Cell Viability Assay in HepG2 cells - 8 hour (AID 1224873); also: nearly all actives have a fitted effect of over 55% in size
Procedure, shortened: as §4

[11] = qHTS RealTime-Glo MT Cell Viability Assay in HEK293 cells - 40 hour (AID 1224874); settings: RealTime-Glo luminescence; max response: stronger effect = lower value; also: nearly all actives have a fitted effect of over 50% in size; also: potency is read from the fitted curve at half-maximal effect
Procedure, shortened: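 Tox21 screen in HEK293 using RealTime-Glo MT chemistry, with cells and reagent co-dispensed. Luminescence proportional to viable cell number was captured at intervals during 40 h compound exposure at 37 C.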

[12] = A CellTox Green Cytotoxicity Assay to monitor cytotoxicity in HEK293 cells - 24 hour (AID 1224875); also: nearly all actives have a fitted effect of over 45% in size; also: potency is read from the fitted curve at half-maximal effect
Procedure, shortened: as §3

[13] = A CellTox Green Cytotoxicity Assay to monitor cytotoxicity in HepG2 cells - 16 hour (AID 1224876); also: nearly all actives have a fitted effect of over 45% in size; also: potency is read from the fitted curve at half-maximal effect
Procedure, shortened: (§5)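 Nonlytic assay: viable cells exclude the dye, so fluorescence scales with cell death. HepG2 at 600 cells/well, compounds added after 5 h, signal read across 40 h.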

[14] = qHTS RealTime-Glo MT Cell Viability Assay in HepG2 cells - 32 hour (AID 1224877); also: nearly all actives have a fitted effect of over 55% in size
Procedure, shortened: as §1

[15] = A CellTox Green Cytotoxicity Assay to monitor cytotoxicity in HepG2 cells - 24 hour (AID 1224878); also: nearly all actives have a fitted effect of over 45% in size; also: potency is read from the fitted curve at half-maximal effect
Procedure, shortened: as §5

[16] = A CellTox Green Cytotoxicity Assay to monitor cytotoxicity in HepG2 cells - 40 hour (AID 1224879); also: nearly all actives have a fitted effect of over 40% in size; also: potency is read from the fitted curve at half-maximal effect
Procedure, shortened: as §5

[17] = qHTS assay to identify small molecule agonists of H2AX (AID 1224845; active = well fitted activation curve with a large enough effect in the signal ratio in the repeat runs, not every such curve was filed as active; the % refers to the signal ratio)
Procedure, shortened: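 Phospho-H2AX Ser139 measured by HTRF (ex 320 nm; em 665 and 620 nm) after 24 hr antibody incubation. Compounds, 15 concentrations, 0.76% DMSO, were applied to CHO-K1 cells for 3hr at 37C before lysis.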

[18] = qHTS assay to identify small molecule agonists of the hypoxia (HIF-1) signaling pathway (AID 1224846; active = well fitted activation curve with a large enough effect in the signal ratio in the repeat runs, not every such curve was filed as active; the % refers to the signal ratio)
Procedure, shortened: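 Hypoxia-pathway activation was scored as increased beta-lactamase from an HRE-controlled reporter in ME-180 cells; plated at 2,000 cells per well with 0.5% dialyzed FBS, they were exposed 17 hrs to compounds and then given CCF4-AM.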

[19] = qHTS assay to identify small molecule antagonists of the estrogen related receptor (ERR) signaling pathway from Tox21 library (AID 1224848); also: nearly all actives have a fitted effect of over 50% in size
Procedure, shortened: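 Antagonist-mode screen of the Tox21 10K library in an NTP-provided ERR reporter cell line; 18 h compound exposure at 37 C, luminescence measured with ONE-Glo.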

[20] = qHTS assay to identify small molecule agonists of the estrogen related receptor (ERR) signaling pathway from Tox21 library (AID 1224849; calls by dose curve; also: nearly all actives have a fitted effect of over 15% in size); settings: ERR reporter cell line, ONE-Glo luciferase, 18 h
Procedure, shortened: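 Six hours post-seeding at 37 C/5% CO2, ERR cells receive DMSO-solubilised compounds; after 18 h at 37 C, ONE-Glo reagent is applied and luminescence recorded.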
% is scaled to controls: 0 for no effect and ±100 for the full control effect.

Thyrotropin receptor (Homo sapiens), sequence (P16473 whole entry, looked up): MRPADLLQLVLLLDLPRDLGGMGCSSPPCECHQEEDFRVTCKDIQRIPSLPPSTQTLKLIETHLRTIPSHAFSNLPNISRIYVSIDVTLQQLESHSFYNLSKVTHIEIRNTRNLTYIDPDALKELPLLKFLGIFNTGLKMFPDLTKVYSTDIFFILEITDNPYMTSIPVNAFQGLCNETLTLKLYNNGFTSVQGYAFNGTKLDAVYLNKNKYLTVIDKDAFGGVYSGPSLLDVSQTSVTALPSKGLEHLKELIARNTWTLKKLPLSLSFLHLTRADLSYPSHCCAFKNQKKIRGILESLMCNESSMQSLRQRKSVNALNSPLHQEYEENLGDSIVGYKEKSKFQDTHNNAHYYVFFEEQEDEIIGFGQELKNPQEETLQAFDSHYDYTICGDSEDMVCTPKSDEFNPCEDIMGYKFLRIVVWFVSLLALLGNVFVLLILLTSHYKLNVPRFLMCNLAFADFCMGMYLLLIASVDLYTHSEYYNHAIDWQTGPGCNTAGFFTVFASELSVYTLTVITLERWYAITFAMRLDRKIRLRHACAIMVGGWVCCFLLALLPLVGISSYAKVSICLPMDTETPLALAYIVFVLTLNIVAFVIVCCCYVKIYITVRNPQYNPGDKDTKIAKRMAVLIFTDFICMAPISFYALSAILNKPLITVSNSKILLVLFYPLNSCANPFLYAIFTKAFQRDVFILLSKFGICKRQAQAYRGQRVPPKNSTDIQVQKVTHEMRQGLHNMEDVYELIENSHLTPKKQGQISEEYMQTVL

CN1C(C(=O)Nc2ccccn2)=C(O)c2ccccc2S1(=O)=O
inactive: Potency [1] | Potency [2] | Potency [3] | Potency [4] | Potency [5] | Potency [6] | Potency [7] | Potency [8] | Potency [9] | Potency [10] | max response [11] 10.9% and -0.648% | Potency [12] | Potency [13] | Potency [14] | Potency [15] | Potency [16]

O=C(/C=C/c1ccccc1)OCc1ccccc1
inactive: Potency [2] | outcome [17] | Potency [18] | Potency [3] | Potency [19] | Potency [4] | Potency [5] | Potency [6] | Potency [7] | Potency [8] | Potency [10] | Potency [12] | Potency [13] | Potency [14] | Potency [15] | Potency [16]
active: activity change, positive = activation ([20]; at 42.5 µM (top of the series)) 33.8% | activity change, positive = activation ([20]; at 92.4 µM (top of the series)) 36.2%

c1ccc2cc(Nc3ccc(Nc4ccc5ccccc5c4)cc3)ccc2c1
inactive and 12.3 µM (active): Potency [16]
inactive: Potency [2] | outcome [17] | Potency [18] | Potency [3] | Potency [19] | activity change, positive = activation ([20]; at 92.4 µM (top of the series)) 1.47% and 5.2% | Potency [4] | Potency [5] | Potency [6] | Potency [7] | Potency [8] | Potency [10] | Potency [12] | Potency [13] | Potency [14] | Potency [15]

CC1=CC2C3CC(C=C3C)C2C1 (stereo not given)
inactive and 24.5 µM (active): Potency [13]
inactive: Potency [2] | outcome [17] | Potency [18] | Potency [3] | Potency [19] | activity change, positive = activation ([20]; at 92.4 µM (top of the series)) 0.676% and -14.6% | Potency [4] | Potency [5] | Potency [7] | Potency [9] | Potency [10] | max response [11] 6.31% and 1.24% | Potency [14]
inactive and 27.5 µM (active): Potency [15]
inactive and 38.9 µM (active): Potency [6] | Potency [8] | Potency [16]

C#C[C@]1(O)CC[C@H]2[C@@H]3CCc4cc(OC)ccc4[C@H]3CC[C@@]21C
inactive: Potency [2] | outcome [17] | Potency [18] | Potency [19] | activity change, positive = activation ([20]; at 42.5 µM (top of the series)) -12.2% | activity change, positive = activation ([20]; at 92.4 µM (top of the series)) -15.3% | Potency [4] | Potency [6] | Potency [7] | Potency [10] | Potency [12] | Potency [13]
active: Potency [3] 45 µM | Potency [5] 24.5 µM and 19 µM | Potency [11] 24.5 µM and 19 µM

Brc1cc(Oc2cc(Br)c(Br)c(Br)c2Br)c(Br)c(Br)c1Br
inactive: Potency [18] | Potency [3] | Potency [4] | Potency [5] | Potency [6] | Potency [7] | Potency [8] | Potency [10] | max response [11] -1.03% and -0.229% | Potency [12] | Potency [13] | Potency [14] | Potency [15] | Potency [16]
49.2 µM (active) and inactive: Potency [2]

Nc1ncnc2nc[nH]c12
active: activity change, positive = activation ([20]; at 92.4 µM (top of the series)) 111%
inactive: Potency [2] | Potency [19] | Potency [4] | Potency [5] | Potency [6] | Potency [7] | Potency [8] | Potency [9] | Potency [10] | Potency [12] | Potency [13] | Potency [15] | Potency [16]

Oc1ccc(O)cc1
inactive: Potency [2] | Potency [4] | Potency [6] | Potency [7] | Potency [8] | Potency [10] | Potency [12] | Potency [13] | Potency [14] | Potency [15] | Potency [16]

Nc1ccccc1N
56.2 µM (active) and inactive: Potency [13] | Potency [15]
active: Potency [2] 43.6 µM | Potency [6] 50.1 µM | Potency [8] 50.1 µM | Potency [12] 50.1 µM | Potency [16] 28.2 µM
inactive: Potency [18] | Potency [3] | Potency [4] | Potency [5] | Potency [7] | Potency [10] | max response [11] -5.16%

Cc1cc2nc3c(=O)[nH]c(=O)nc-3n(C[C@H](O)[C@H](O)[C@H](O)CO)c2cc1C
active: Potency [6] 43.2 µM and 40.5 µM and 11.7 µM | Potency [8] 43.2 µM and 40.5 µM and 10.4 µM | Potency [12] 48.5 µM and 40.5 µM and 11.7 µM | Potency [13] 43.2 µM and 40.5 µM and 11.7 µM | Potency [15] 43.2 µM and 40.5 µM and 11.7 µM | Potency [16] 43.2 µM and 40.5 µM and 11.7 µM
inactive: Potency [2] | outcome [17] | Potency [3] | Potency [4] | Potency [5] | Potency [7] | Potency [9] | Potency [10] | Potency [14]

c1cc(-c2ccncc2)ccn1
inactive: Potency [2] | Potency [18] | Potency [3] | Potency [4] | Potency [5] | Potency [6] | Potency [7] | Potency [8] | Potency [10] | max response [11] -8.48% and 4.82% | Potency [12] | Potency [13] | Potency [14] | Potency [15] | Potency [16]

O=c1oc(=O)c2cc3c(=O)oc(=O)c3cc12
inactive: Potency [2] | Potency [18] | Potency [3] | Potency [19] | activity change, positive = activation ([20]; at 92.4 µM (top of the series)) 1.24% and 2.94% | Potency [4] | Potency [5] | Potency [6] | Potency [7] | Potency [8] | Potency [9] | Potency [10] | Potency [12] | Potency [13] | Potency [14] | Potency [15] | Potency [16]

Reference: PubChem BioAssay (Tox21)
